Results: PubChem BioAssay AID1456 (Vanderbilt High Throughput Screening Facility, 2008)
The campaign covered roughly 190,000 compounds. About 4,100 (2.2%) were called active.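 Rule for the calls: active = thallium flux slope and its plate-corrected score both differing from the plate sample mean at a set confidence after two filtering rounds, in either direction; inactive = the rest.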 The entries come from a sample that favours actives as a whole.

target: Solute carrier family 12 member 5 (Homo sapiens) (UniProt Q9H2X9); experiment: modulation of human KCC2 ion transport – cell-based, HEK293 KCC2, FluoZin-2 fluorescence, MLSMR, primary screen (AID 1456); settings: KCC2 cells, thallium flux FluoZin-2 fluorescence; at 10 µM;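 note: slope of fluorescence scaled to starting intensity during 10 to 20 s after thallium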
Sequence (Q9H2X9 whole entry, looked up): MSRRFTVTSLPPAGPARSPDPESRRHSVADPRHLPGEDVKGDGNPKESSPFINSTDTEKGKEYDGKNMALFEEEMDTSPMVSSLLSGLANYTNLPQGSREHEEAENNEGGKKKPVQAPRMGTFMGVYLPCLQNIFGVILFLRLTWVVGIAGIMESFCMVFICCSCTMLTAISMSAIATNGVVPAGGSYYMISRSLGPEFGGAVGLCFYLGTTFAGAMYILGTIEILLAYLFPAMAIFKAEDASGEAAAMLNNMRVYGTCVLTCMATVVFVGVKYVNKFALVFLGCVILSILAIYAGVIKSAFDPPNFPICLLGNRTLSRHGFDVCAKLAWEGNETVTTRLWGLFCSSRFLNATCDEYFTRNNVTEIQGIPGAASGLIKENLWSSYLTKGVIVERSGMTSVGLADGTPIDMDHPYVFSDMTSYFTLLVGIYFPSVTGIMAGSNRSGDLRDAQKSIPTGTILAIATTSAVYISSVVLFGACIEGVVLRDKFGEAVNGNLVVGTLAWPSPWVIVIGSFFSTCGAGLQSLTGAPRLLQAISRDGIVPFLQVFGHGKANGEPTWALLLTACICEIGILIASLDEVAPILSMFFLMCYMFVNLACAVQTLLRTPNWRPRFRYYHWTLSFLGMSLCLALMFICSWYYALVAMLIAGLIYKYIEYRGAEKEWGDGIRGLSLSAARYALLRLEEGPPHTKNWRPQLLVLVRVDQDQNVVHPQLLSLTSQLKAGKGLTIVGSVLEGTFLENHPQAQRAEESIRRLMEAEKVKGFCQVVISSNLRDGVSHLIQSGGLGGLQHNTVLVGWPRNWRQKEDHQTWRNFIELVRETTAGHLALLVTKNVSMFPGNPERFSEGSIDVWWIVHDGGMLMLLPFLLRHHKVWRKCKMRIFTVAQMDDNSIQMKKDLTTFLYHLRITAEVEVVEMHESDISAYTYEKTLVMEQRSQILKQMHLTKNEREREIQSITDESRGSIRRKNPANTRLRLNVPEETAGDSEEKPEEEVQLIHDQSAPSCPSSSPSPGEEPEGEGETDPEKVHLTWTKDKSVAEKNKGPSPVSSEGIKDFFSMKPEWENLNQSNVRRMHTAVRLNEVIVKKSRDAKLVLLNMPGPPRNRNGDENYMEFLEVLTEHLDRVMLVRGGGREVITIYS

Compound	B-score of Tl+ flux slope (higher = more flux/activation; lower = inhibition)
O=[N+]([O-])c1cccc2ncccc12	-1.11 (inactive)
CCN1CCN(CC(=O)c2cc(OC)c(OC)c(OC)c2)CC1	0.89 (inactive)
CCOC(=O)c1c(NC(=O)C2(C)Cc3ccccc3C(=O)O2)sc2c1CCCC2 (configuration not stated)	1.05 (inactive)
CCN(CC(=O)Nc1cccc(S(N)(=O)=O)c1)Cc1nc2ccccc2c(=O)[nH]1	1.06 (inactive)
O=C(NNS(=O)(=O)c1ccccc1C(F)(F)F)c1cc2ncc(C(F)(F)F)cc2s1	-0.726 (inactive)
COc1cc(/C=C2/C(=O)NN(c3ccc(F)cc3)C2=O)cc([N+](=O)[O-])c1O	-2.31 (inactive)
O=C(Nc1ccccc1)c1ccc2c(c1)OCO2	1.15 (inactive)
C/C(=N/NC(=O)c1cc(Cl)ccc1O)C12CC3CC(CC(C3)C1)C2	4.51 (active)
O=C(O)CS/C(=C\c1ccc(F)cc1)c1nc2ccccc2s1	-7.14 (active)
Cc1ccccc1NC(=S)Nc1cccc([N+](=O)[O-])c1	0.705 (inactive)
Cc1ccccc1-c1n[nH]c(=S)n1/N=C/c1ccc(-c2ccccc2Br)o1	5.28 (active)
Cc1ccc(C(=O)NNc2ncnc3ccccc23)cc1	0.377 (inactive)
CCOC(=O)C1=C(NC(=S)NC(=O)c2ccccc2)c2ccccc2CC1(C)C	3.94 (active)
CCOC(=O)C1C(c2ccc(Cl)cc2)NC(=S)NC1(O)C(F)(F)F (configuration not stated)	1.75 (inactive)
O=C(Cn1cnc2ccccc2c1=O)Nc1cccc(S(=O)(=O)N2CCCCC2)c1	0.0725 (inactive)
CCc1ccccc1NC(=O)CSc1nnc(CCNC(=O)OC(C)(C)C)o1	-1.55 (inactive)
O=C(Nc1nnc(-c2ccco2)o1)c1ccc(S(=O)(=O)N2CCOCC2)cc1	-0.75 (inactive)
O=C(O)C(F)(F)C(NCc1ccccc1)c1ccccc1 (configuration not stated)	-0.106 (inactive)
COC(=O)c1ccccc1NC(=S)NC(=O)c1ccccc1F	4.93 (inactive)
O=C(Cn1cnc2cc([N+](=O)[O-])ccc2c1=O)NC(=O)NCc1ccccc1	-0.182 (inactive)
O=C(CSc1ccc(-c2cccs2)nn1)Nc1ccccc1F	-2.89 (active)
COc1ccc(Oc2c(Cl)cnn(-c3ccccc3)c2=O)cc1	-3.99 (active)
Cc1ccc(NC(=O)/C(=C/c2ccc([N+](=O)[O-])cc2)NC(=O)c2ccccc2)cc1	-1.36 (inactive)
C=CCn1c(-c2ccc3[nH]c(C)c(C)c3c2)n[nH]c1=S	-0.00959 (inactive)
CCN(CC(=O)Nc1ccc(S(=O)(=O)N2CCCC2)cc1)CC(=O)Nc1cccc(OC)c1	-0.0112 (inactive)
NC(=S)N/N=C/c1coc2cc(Cl)ccc2c1=O	1.23 (inactive)
CCCCN1CCNC1=S	-0.472 (inactive)
